Compound activity as filed in PubChem BioAssay.
This is a sample that favours compounds with a hit; in the whole collection about 3.2% have one here.
USP1 inh – Inhibitors of USP1/UAF1: Primary Screen; hit rate 0.23% among 390,000; recombinant USP1/UAF1, Ub-Rhodamine cleavage fluorescence; Ubiquitin carboxyl-terminal hydrolase 1 (Homo sapiens), O94782; Potency, µM (top dose mostly 57.1 µM), actives largely listed as inhibitors; note: nearly all actives have a fitted effect of over 60% in size
Target sequence (O94782 whole entry, looked up): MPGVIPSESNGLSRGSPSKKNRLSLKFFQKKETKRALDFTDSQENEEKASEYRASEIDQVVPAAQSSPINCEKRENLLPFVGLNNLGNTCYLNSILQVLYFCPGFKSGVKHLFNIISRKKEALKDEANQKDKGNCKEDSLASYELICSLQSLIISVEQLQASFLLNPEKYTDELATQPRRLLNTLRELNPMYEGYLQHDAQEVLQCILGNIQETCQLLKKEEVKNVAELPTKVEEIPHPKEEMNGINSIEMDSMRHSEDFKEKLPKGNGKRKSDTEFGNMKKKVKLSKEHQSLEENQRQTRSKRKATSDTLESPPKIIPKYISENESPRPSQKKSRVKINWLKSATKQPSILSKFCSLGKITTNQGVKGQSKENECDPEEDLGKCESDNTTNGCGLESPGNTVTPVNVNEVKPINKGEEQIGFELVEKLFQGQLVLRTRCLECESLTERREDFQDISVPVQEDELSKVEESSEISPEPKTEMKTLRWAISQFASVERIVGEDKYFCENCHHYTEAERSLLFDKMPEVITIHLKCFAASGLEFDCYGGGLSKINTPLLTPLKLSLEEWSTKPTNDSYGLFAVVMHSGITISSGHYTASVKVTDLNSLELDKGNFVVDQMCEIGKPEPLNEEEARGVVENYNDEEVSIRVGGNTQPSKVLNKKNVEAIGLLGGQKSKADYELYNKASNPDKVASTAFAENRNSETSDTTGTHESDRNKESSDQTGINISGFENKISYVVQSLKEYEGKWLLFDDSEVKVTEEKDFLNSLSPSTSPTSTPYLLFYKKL
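USP1/UAF1 complex (1 nM) preincubated 15 min at room temperature with compound, then Ub-Rho substrate (150 nM final) added. Kinetic fluorescence at 480/540 nm over 6 reads at 60 s intervals; 50 mM HEPES pH 7.8, 0.5 mM EDTA, 0.1 mg/ml BSA, 1 mM TCEP, 0.01% Tween-20.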
USP2a inh – qHTS Assay for Inhibitors of Ubiquitin-specific Protease USP2a Using CHOP2 as the Reporter; USP2 core, Ub-CHOP2 coupled fluorogenic reporter, 485/531; Potency, µM (series often up to 38.3 µM), most hits filed as inhibitors; hit rate 0.01% among 330,000
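Cell-free coupled assay: 10nM USP2 core preincubated 30min RT with compound in Tris-HCl pH 8.0/CaCl2/CHAPS buffer, then 25nM Ub-CHOP2 and 25nM reporter substrate; fluorescence (Ex 485/Em 531) read after 60min RT, normalized to NEM inhibition, concentration-response curves fitted.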
PLK1 PBD block – qHTS for Inhibitors of PLK1-PDB (polo-like kinase 1 - polo-box domain): Primary Screen | Potency, µM, hits mostly inhibitors | hit rate 2.8% among 360,000 | Plk1 PBD binding of FITC phosphopeptide, fluorescence polarization | Serine/threonine-protein kinase PLK1 (Homo sapiens), P53350; note: series mostly up to about 57 µM; nearly all actives have a fitted effect of over 65% in size
VDR inh – Inhibitors of the vitamin D receptor (VDR): qHTS; Vitamin D3 receptor (Homo sapiens), P11473; VDR-SRC2-3 peptide fluorescence polarization, 2 h; Potency, µM, hits mostly inhibitors; hit rate 0.93% among 400,000
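Inhibition of the VDR/SRC2-3 peptide interaction is quantified by fluorescence polarization. Compounds (23 nl, pintool) incubate with the reagents for 2 hours at ambient room temperature.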
FBPA coupling cs – qHTS Assay for Inhibitors of Fructose-1,6-bisphosphate Aldolase from Giardia Lamblia: Coupling assay counterscreen | coupling enzyme system counterscreen, AmpLite Red fluorescence | activity change, negative = inhibition, % at 58.2 µM, hits read low | hit rate 0.67% among 290,000 | AID 2472, 2010; in the data active = activity change below about -30%
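Compounds tested against the coupling enzymes alone at 57.5 uM final; readout was AmpLite Red fluorescence (525/598 nm) after 20 min at RT.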
GALK inhibitor – qHTS Assay for Inhibitors of Human Galactokinase (GALK) | Potency, µM (top dose mostly 57.5 µM), hits mostly inhibitors | hit rate 0.007% among 270,000 | Purified GALK, Kinase-Glo residual ATP luminescence | P51570
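Kinase-Glo Plus luminescence measured ATP left after a 1 h room-temperature reaction. The reaction used 5 nM GALK, 100 uM galactose and 35 uM ATP at pH 8.0 (20 mM HEPES, 5 mM MgCl2, 60 mM NaCl, 1 mM DTT, 0.01% BSA).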
A number is an active result; [ ] = another dose, or the depositor's remark. Unless noted, calls come from the whole dose curve; as a rule, active = well fitted curve in the direction sought with a large enough effect; inconclusive = small, poorly fitted or top-dose-only effect, or another doubt; inactive = no such curve, though single readings can be large; an effect the other way counts as inactive or inconclusive.

Results for Cc1nnc(SCC(=O)Nc2ccc(C(N)=O)cc2)n1-c1ccccc1 ?
USP1 inh: inactive; USP2a inh: inactive; PLK1 PBD block: inactive; VDR inh: inactive; FBPA coupling cs: inactive; GALK inhibitor: inactive

What do the screens show for `COc1ccc(C(=O)/C=C/c2ccccc2)c(O)c1`?
USP1 inh: inactive; USP2a inh: inactive; PLK1 PBD block: inactive; VDR inh: inconclusive; FBPA coupling cs: inactive; GALK inhibitor: inactive

How did CCOc1ccc(Cc2c(C)[nH]c3ccc(C(=O)O)cc3c2=S)cc1 do in these assays?
USP1 inh: inactive; USP2a inh: inactive; PLK1 PBD block: inactive; VDR inh: inactive; FBPA coupling cs: inactive; GALK inhibitor: inactive

Results for CC(=O)Nc1ccc(SCC(=O)NCC2(N3CCCCC3)CCCCC2)cc1 ?
USP1 inh: inactive; USP2a inh: inactive; PLK1 PBD block: 11.9µM; VDR inh: inconclusive

What do the screens show for `CC(=O)NC(Cc1c[nH]c2ccccc12)C(=O)N/N=C/c1ccccc1` (stereo unspecified)?
USP1 inh: inactive; USP2a inh: inactive; PLK1 PBD block: inactive; VDR inh: inactive; FBPA coupling cs: inactive; GALK inhibitor: inactive

Results for O=C(Cc1ccccc1)Nc1ccc(Cl)cn1 ?
USP1 inh: inactive; USP2a inh: inactive; PLK1 PBD block: inactive; VDR inh: inactive; FBPA coupling cs: inactive; GALK inhibitor: inactive

What do the screens show for `CS(=O)(=O)N1CCC(N2CCN(Cc3ccc(F)cc3)C(=O)C2=O)CC1`?
USP1 inh: inactive; VDR inh: inactive

What do the screens show for `COc1cc(C(=O)Nc2nc(C)c(Cc3ccc4c(c3)OCO4)s2)cc(OC)c1OC`?
USP1 inh: inactive; USP2a inh: inactive; PLK1 PBD block: 9.5µM; VDR inh: inconclusive; FBPA coupling cs: inactive; GALK inhibitor: inactive

What do the screens show for `Nc1ccc(C2CCCc3nonc32)c2nonc12` (stereo unspecified)?
USP1 inh: inactive; USP2a inh: inactive; PLK1 PBD block: inactive; VDR inh: inactive; FBPA coupling cs: inactive; GALK inhibitor: inactive

Results for COc1ccccc1NS(=O)(=O)c1cc(NC(=O)C(C)(C)C)ccc1N1CCOCC1 ?
USP1 inh: inactive; USP2a inh: inactive; PLK1 PBD block: inactive; VDR inh: inactive

Results for COc1cc(-c2cc(C(=O)Nc3ccc(O)cc3)c3ccccc3n2)cc(OC)c1OC ?
USP1 inh: inactive; USP2a inh: inactive; PLK1 PBD block: 27µM; VDR inh: inactive; FBPA coupling cs: inactive; GALK inhibitor: inactive

How did CCCCSc1nc2c([nH]1)c(=O)n(C)c(=S)n2C do in these assays?
USP1 inh: inactive; PLK1 PBD block: inactive; VDR inh: inactive

Results for Cc1ccc(S(=O)(=O)N(CC(=O)Nc2ccccc2C(=O)O)c2ccc(Cl)cc2)cc1 ?
USP1 inh: inactive; USP2a inh: inactive; PLK1 PBD block: 37.7µM; VDR inh: inactive; FBPA coupling cs: inactive; GALK inhibitor: inactive

What do the screens show for `CCOC(=O)c1cc(-c2ccc(/C=C3/C(=O)N(c4ccc(C(=O)O)cc4)N=C3C)o2)ccc1Cl`?
USP1 inh: inactive; USP2a inh: inactive; PLK1 PBD block: 0.84µM; VDR inh: inconclusive; FBPA coupling cs: inactive; GALK inhibitor: inconclusive

How did O=C(CSc1nncc(=O)[nH]1)NCc1ccccc1 do in these assays?
USP1 inh: inactive; USP2a inh: inactive; PLK1 PBD block: 27µM; VDR inh: inactive; FBPA coupling cs: inactive; GALK inhibitor: inactive

How did CCCCC1OC23CCCCC2C(C#N)(C#N)C1(C#N)C(=N)O3 (stereo unspecified) do in these assays?
USP1 inh: inactive; USP2a inh: inactive; PLK1 PBD block: inactive; VDR inh: inactive; FBPA coupling cs: -45; GALK inhibitor: inactive

What do the screens show for `COC(=O)c1ccc(C(=O)OC)c(N)c1`?
USP2a inh: inactive; FBPA coupling cs: inactive; GALK inhibitor: inactive

How did O=C(O)/C=C\C(=O)NNC(=O)c1cc(-c2ccccc2)n[nH]1 do in these assays?
USP1 inh: inactive; USP2a inh: inactive; PLK1 PBD block: inactive; VDR inh: inactive; FBPA coupling cs: inactive; GALK inhibitor: inactive

What do the screens show for `Cc1cc(C)c(S(=O)(=O)Nc2nnc(CC(C)C)s2)c(C)c1`?
USP1 inh: inactive; USP2a inh: inactive; PLK1 PBD block: inactive; VDR inh: inactive; FBPA coupling cs: inactive; GALK inhibitor: inactive

What do the screens show for `CCN(CC)C(=O)CSc1nnc2nnc3cc(OC)ccc3n12`?
USP1 inh: inconclusive; USP2a inh: inactive; PLK1 PBD block: 23.8µM; VDR inh: inactive; FBPA coupling cs: inactive; GALK inhibitor: inactive

Results for N=C1C(c2ccccc2)=C(O)CN1CCO ?
USP1 inh: inactive; USP2a inh: inactive; PLK1 PBD block: 24µM; VDR inh: inactive; FBPA coupling cs: inactive; GALK inhibitor: inactive

How did Cc1onc(-c2ccccc2)c1C(=O)OCCOc1ccccc1F do in these assays?
USP1 inh: inactive; USP2a inh: inactive; PLK1 PBD block: 27µM; VDR inh: inconclusive; FBPA coupling cs: inactive; GALK inhibitor: inactive

What do the screens show for `CC1(C)CC(=O)C=C(OC(=O)c2ccc(Cl)cc2)C1`?
USP1 inh: inactive; USP2a inh: inactive; PLK1 PBD block: 12µM; VDR inh: inactive; FBPA coupling cs: inactive; GALK inhibitor: inactive

Results for COc1cc2[nH]c3c(=O)n(CCN4CCOCC4)cnc3c2cc1OC ?
USP1 inh: inactive; USP2a inh: inactive; PLK1 PBD block: inactive; VDR inh: inactive; FBPA coupling cs: inactive; GALK inhibitor: inactive

Results for CCOC(=O)C(Cc1ccccc1)NC(=O)CCc1nnc2ccc(N3CCCC3)nn12 (stereo unspecified) ?
USP1 inh: inactive; USP2a inh: inactive; PLK1 PBD block: 24µM; VDR inh: inactive; FBPA coupling cs: inactive; GALK inhibitor: inactive

How did Cc1ccsc1C(=O)OCc1nc2ccccc2c(=O)[nH]1 do in these assays?
USP1 inh: inactive; USP2a inh: inactive; PLK1 PBD block: inactive; VDR inh: inactive; FBPA coupling cs: -34.6; GALK inhibitor: inactive

Results for Cc1cc2c(c(=O)n1Cc1ccccc1)C1O[C@](c3ccsc3)(Cc3cc(C#N)ccc31)O2 ?
USP2a inh: inactive[7.66 µM]; FBPA coupling cs: inactive

Results for COc1ccc(/C=C/C(=O)c2cccs2)cc1OC ?
VDR inh: inconclusive; FBPA coupling cs: inactive

What do the screens show for `Oc1cc(-c2ccccc2)c2ccccc2c1`?
USP1 inh: inactive; USP2a inh: inactive; PLK1 PBD block: inactive; VDR inh: inconclusive; FBPA coupling cs: -60; GALK inhibitor: inactive
